From the supplement of paper PMC11402862

Biological target: FXR LBD (GAL4 fusion) (UniProt Q96RI1)
Test: luciferase reporter transactivation, fold of solvent control; higher = stronger receptor activation
Conditions: HEK293T, exposure time: 24 h
Protocol: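 HEK293T cells were transiently transfected with a GAL4-DBD fused to the ligand-binding domain of a human nuclear receptor (PPARα, PPARγ, PPARδ, FXR, LXRα, PXR, RARα or CAR), the GAL4-(UAS)5-TK firefly luciferase reporter and a Renilla luciferase normalisation plasmid. Cells were exposed to compound for 24 h in 0.5% DMSO. Firefly/Renilla luciferase was expressed as fold of the solvent control (=1). Values are the mean of 2-3 biological replicates; receptor agonists were used as positive controls.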

Sequence of FXR LBD (GAL4 fusion) (Q96RI1 whole entry, looked up, the tested form may be a part): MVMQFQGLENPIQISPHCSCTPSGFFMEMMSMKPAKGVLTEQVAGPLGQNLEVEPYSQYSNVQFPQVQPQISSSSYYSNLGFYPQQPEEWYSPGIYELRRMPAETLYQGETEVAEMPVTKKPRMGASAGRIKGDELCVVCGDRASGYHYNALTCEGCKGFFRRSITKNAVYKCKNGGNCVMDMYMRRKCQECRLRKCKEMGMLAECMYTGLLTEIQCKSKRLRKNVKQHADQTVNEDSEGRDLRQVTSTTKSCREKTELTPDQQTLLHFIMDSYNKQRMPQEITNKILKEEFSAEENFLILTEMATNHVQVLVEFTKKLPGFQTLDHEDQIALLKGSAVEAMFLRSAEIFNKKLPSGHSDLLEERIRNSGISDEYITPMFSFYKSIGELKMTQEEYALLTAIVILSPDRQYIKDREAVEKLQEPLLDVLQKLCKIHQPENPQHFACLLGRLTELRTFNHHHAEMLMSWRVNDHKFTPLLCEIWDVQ

| SMILES | luciferase reporter transactivation (concentration: 1 µM) | luciferase reporter transactivation (concentration: 5 µM) | luciferase reporter transactivation (concentration: 10 µM) | luciferase reporter transactivation (concentration: 25 µM) | luciferase reporter transactivation (concentration: 50 µM) | luciferase reporter transactivation (concentration: 100 µM) | luciferase reporter transactivation (concentration: 250 µM) | luciferase reporter transactivation (concentration: 500 µM) | luciferase reporter transactivation (concentration: 2.5 µM) |
| --- | --- | --- | --- | --- | --- | --- | --- | --- | --- |
| O=C(O)C(F)(F)C(F)(F)F [perfluoropropanoic acid] | 1.54 | 1.63 | 1.39 | 0.693 | 1.46 | 1.43 | 1.27 | 1.62 |  |
| NS(=O)(=O)C(F)(F)C(F)(F)C(F)(F)C(F)(F)C(F)(F)C(F)(F)C(F)(F)C(F)(F)F [perfluorooctane sulfonamide] | 0.705 | 1.1 | 0.752 |  |  | 1.01 |  |  | 0.788 |
